Pol eta inh – inhibitors of human DNA polymerase eta. Q9Y253. recombinant Pol eta, fluorescent DNA replication assay. Potency, µM (top dose mostly 114 µM), for inactives: top-dose activity change, negative = inhibition, usual class: inhibitors. 390,000 compounds, 1.2% hits; also: % is scaled to controls: 0 for no effect and ±100 for the full control effect
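Fluorescent replication assay: 50 nM final substrate added after a 15 min room-temperature compound preincubation with 10 nM enzyme. Signal taken at 0 min and again at 10 min.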
Pol beta inh – inhibitors of human DNA polymerase beta; Pol beta primer extension/strand displacement, fluorescence kinetic; Potency, µM (titrated, usually from 114 µM), for the others: at the highest dose activity change, negative = inhibition, actives largely listed as inhibitors; P06746; 340,000 compounds, 1.3% hits; also: % is scaled to controls: 0 for no effect and ±100 for the full control effect
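Pol beta (10 nM) and compounds were preincubated 15 min at room temperature, then 50 nM substrate (final) started primer extension/strand displacement. Reads were taken at 0 and 10 min; concentration-response data were fitted to a four-parameter Hill equation.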
Pol iota inh – inhibitors of human DNA polymerase iota | Q9UNA4 | Pol iota fluorescent replication assay, 10 min | Potency, µM (top dose mostly 115 µM), inactives show at the top dose activity, negative = inhibition, hits mostly inhibitors | 390,000 compounds, 1% hits
Target sequence (Q9UNA4 whole entry, looked up): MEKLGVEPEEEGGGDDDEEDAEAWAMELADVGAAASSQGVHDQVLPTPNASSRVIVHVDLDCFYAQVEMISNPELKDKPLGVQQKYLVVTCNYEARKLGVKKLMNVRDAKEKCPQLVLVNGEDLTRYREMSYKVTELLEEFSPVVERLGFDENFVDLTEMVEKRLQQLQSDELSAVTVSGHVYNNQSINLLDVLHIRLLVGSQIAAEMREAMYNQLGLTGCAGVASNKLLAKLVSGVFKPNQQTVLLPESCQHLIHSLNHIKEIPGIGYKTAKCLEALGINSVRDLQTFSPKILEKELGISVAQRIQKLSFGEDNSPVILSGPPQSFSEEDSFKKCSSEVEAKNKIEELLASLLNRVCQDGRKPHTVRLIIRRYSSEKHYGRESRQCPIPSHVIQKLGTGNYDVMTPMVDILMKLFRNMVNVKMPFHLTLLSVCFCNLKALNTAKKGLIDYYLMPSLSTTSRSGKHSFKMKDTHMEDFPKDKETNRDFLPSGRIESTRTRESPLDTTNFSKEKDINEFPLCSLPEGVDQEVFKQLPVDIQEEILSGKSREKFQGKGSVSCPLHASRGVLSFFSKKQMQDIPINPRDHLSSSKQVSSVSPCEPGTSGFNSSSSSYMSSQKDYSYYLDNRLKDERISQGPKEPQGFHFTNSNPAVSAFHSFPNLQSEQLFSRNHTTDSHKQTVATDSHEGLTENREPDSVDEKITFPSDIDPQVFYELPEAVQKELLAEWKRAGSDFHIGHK
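Pol iota at 10 nM preincubated 15 min with compounds at room temperature; reaction started with fluorescent substrate, 50 nM final. Fluorescence read kinetically at 0 and 10 min; buffer-only wells as negative control.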
WRN helicase inh – blocks human WRN helicase; Q14191; WRN helicase unwinding, fluorescent forked duplex, kinetic; Potency, µM (titrated, usually from 114 µM), for inactives: top-dose activity change, negative = inhibition, usual class: inhibitors; 360,000 compounds, 0.46% hits; AID 651768; also: % is scaled to controls: 0 for no effect and ±100 for the full control effect; nearly all actives have a fitted effect of over 55% in size
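Enzyme (20 nM final) and test compound sit together 15 min at room temperature before substrate addition. Substrate is a single-forked duplex oligonucleotide (100 nM) labelled with fluorophore and quencher, with 2 mM ATP; helicase unwinding raises red fluorescence, read kinetically.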
POLK inh – blocks human DNA polymerase kappa activity. Potency, µM (series often up to 107 µM), for inactives: at the top dose activity, negative = inhibition, most hits filed as inhibitors. purified Pol kappa, fluorescent DNA synthesis assay, 10 min. Q9UBT6. 400,000 compounds, 0.53% hits; also: % is scaled to controls: 0 for no effect and ±100 for the full control effect
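Pol kappa 10 nM + cpd, 15 min RT; start w/ substrate 50 nM final; fluorescence kinetic read, 0 and 10 min. Neg ctrl: buffer, no enzyme.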
L3MBTL1 inh – L3MBTL1 (human) inhibition; AlphaScreen L3MBTL1–H3K9me1 peptide binding; Potency, µM (top dose mostly 57.1 µM), for the others: top-dose activity, negative = inhibition, usual class: inhibitors; 230,000 compounds, 0.66% hits; AID 485360; also: % is scaled to controls: 0 for no effect and ±100 for the full control effect; nearly all actives have a fitted effect of over 60% in size
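AlphaScreen proximity signal between nickel-chelate acceptor and streptavidin donor beads (final 10 ug/mL) reports binding of 50 nM L3MBTL1 to 75 nM biotin-H3 K9me1 peptide; complex incubated with compounds 30 min at room temperature; cefsulodin titration as control.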
* marks the source's active call; other numbers are inactive results; u = inconclusive; x = no result given; ! = not confirmed by another sample; [ ] = dose if it differs, or a comment. An excerpt weighted towards active compounds, which were near 2.5% of everything screened. Calls follow the shape of the dose curve; as a rule, active = well fitted curve in the direction sought with a large enough effect; inconclusive = small, poorly fitted or top-dose-only effect, or another doubt; inactive = no such curve, though single readings can be large; an effect the other way counts as inactive or inconclusive. Potency is read from the fitted curve at half-maximal effect.

SMILES	Pol eta inh	Pol beta inh	Pol iota inh	WRN helicase inh	POLK inh	L3MBTL1 inh
CCn1nc([N+](=O)[O-])c2c(-c3nc4ccccc4o3)c(N)n(CCCOC)c2c1=O	u	u	160%	32µM*	1%	x
O=C(CN1CCS(=O)(=O)CC1)NNC(=O)C1CCCCC1	4%	-6%	-7%	9%	-3%	6%
O=C(Cn1c(=O)n(Cc2ccco2)c(=O)c2c3c(sc21)CCCCC3)Nc1ccccc1	50µM*	32µM*	13µM*	u	u	u
CC(C)Nc1nnc(SCc2cc(=O)n3ccsc3n2)s1	-17%	32µM*	u	-7%	-18%	u
COc1ccc(S(=O)(=O)N2CN(Cc3ccco3)c3nc4ccccc4nc32)cc1	79µM*	-11%	u	56µM*	-9%	x
O=C(NN1C(=O)C2C(c3ccccc3)C=CC(c3ccccc3)C2C1=O)c1cccc(Br)c1 (stereo not given)	-20%	1%	-3%	u	-8%	11%
Cc1ccc(/C=N\NC(=O)Cc2cccn2C)o1	-13%	7%	79µM*	-7%[57.1 µM]	-19%	x
C=C1CCN(C(Cc2ccccc2)C(=O)NC2CCN(Cc3ccccc3)CC2)S(=O)(=O)c2ccccc21 (stereo not given)	x	x	20%	x	7%	x
Cc1ccccc1OCCOC(=O)c1ccc(S(=O)(=O)N2CCCC2)cc1	-12%	x	2%	-1%	-12%	34%
CC(C)(C)NC(=O)C(c1ccc(O)cc1)N(Cc1ccco1)C(=O)CCC(=O)Nc1ccccn1 (stereo not given)	-15%	23%	-17%	4%	7%	x
COc1ccc(C)c2sc(N(Cc3cccnc3)C(=O)c3cccs3)nc12	-14%	12%	4%	x	0%[60.1 µM]	x
CN1/C(=C/c2cccc[n+]2CCO)Sc2ccccc21	-13%	u	45%	0%	8%	3%
O=C1C=C(Nc2cccnc2)c2ccccc2C1=O	32µM*	x	50µM*	-21%	-14%	x
O=C1NC(c2ccccc2Cl)=N/C1=C/c1ccco1	-17%	u	28µM*	-8%[11.6 µM]	u	-14%
COc1cccc(C2=CC(c3ccccc3F)n3ncc(C(=O)Nc4ccc(C)cc4)c3N2)c1 (stereo not given)	-18%	28µM*	-2%	x	-9%[60.1 µM]	x
Cc1cc2c(c(=O)n1-c1ccccc1)C1O[C@](c3ccsc3)(Cc3cc(C#N)ccc31)O2	x	8.9µM*	x	x	x	x
CCOC(=O)c1[nH]c(C)c(C(=O)O)c1C	x	0%	x	x	x	x
COc1cc(OC)cc(-c2c(-c3cccs3)c3cc(-c4cccc5[nH]ccc45)ccc3n2C)c1	-2%	x	-4%	0%	-7%	-2%
OCC1OC(n2cnc3c(NCCc4ccccc4)ncnc32)C(O)C1O (stereo not given)	-15%	x	33%	-3%	-5%	x
CCN(CC)S(=O)(=O)c1ccc(C(=O)OCC(=O)NCc2ccco2)cc1	u	u	u	-31%	u	-22%
CNC(=O)c1nnsc1S(=O)(=O)c1ccc(Cl)cc1	4%	1%	u	7.9µM*	-11%	u
Cc1ccn2c(=O)nc(SCC(=O)Nc3ccc4c(c3)OCCO4)nc2c1	u	x	56µM*	-4%[11.6 µM]	-11%	u
CCN1/C(=C/C=C/c2sc3ccccc3[n+]2CC)Sc2ccccc21	40µM*	x	u	40µM*	11µM*!	28µM*
COc1ccc(NC(=O)COc2ccc(-n3cnnn3)cc2)cc1OC	-5%	x	2%	-5%	5%	0%
COc1cccc2sc(Nc3nc(-c4cc5ccccc5oc4=O)cs3)nc12	u	35µM*	u	u	u	-2%
SMILES	Pol eta inh	Pol beta inh	Pol iota inh	WRN helicase inh	POLK inh	L3MBTL1 inh
O=C(COc1ccc(Cl)cc1)OCCNC12CC3CC(CC(C3)C1)C2	x	x	x	x	0%[19.4 µM]	x
O=C(COC(=O)c1ccc([N+](=O)[O-])cc1Cl)NCc1ccco1	-10%	x	-19%	8%	-19%	-2%
COC(=O)c1ccc(C2=NOC(C)(c3sc(-c4ccc(Cl)cc4)nc3C)C2)cc1 (stereo not given)	-4%	19%	3%	0%	-17%	x
COc1cc(N)c2ncccc2c1Br	-4%	x	32µM*	-2%[11.6 µM]	-27%	x
O=C(O)c1ccc(O)c2ncccc12	x	x	x	x	x	16µM*
COCCSc1nnc(NC(=O)Cc2ccc(OC)c(OC)c2)s1	7%	85%	-11%	-1%	-10%	7%
CCSc1nnc(NC(=O)Cn2cnc3c2c(=O)n(C)c(=O)n3C)s1	-22%	38%	116%	-9%	4%	9%
O=C(Cn1c2ccccc2c2nc3n(c(=O)c21)CCS3)Nc1ccccc1C(F)(F)F	7%	36%	-2%	-18%	-14%	x
O=C(c1nnsc1S(=O)(=O)c1ccc(Cl)cc1)N1CCOCC1	5%	-1%	103%	-36%	5%	-3%
CC(/C=N/NC(=O)c1ccc(Br)cc1)=C\c1ccccc1	-11%	22µM*	u	-22%	1%[60.1 µM]	x
O=C(CSc1nc(=O)n2ccccc2n1)N1N=C(c2cccs2)CC1c1ccc(F)cc1 (stereo not given)	-15%	x	20%	0%	-6%	-5%
CCC(=O)NC1=C(Cl)C(=O)C(NC(=O)CC)=C(Cl)C1=O	u	11%	1.8µM*	u	1%	-22%
COc1ccc([N+](=O)[O-])cc1NC(=O)Nc1cccc(Cl)c1	u	1%	10%	-10%	-10%	10%
COc1ccc(/C=C2/C(=O)N(c3ccccc3)N=C2C)cc1Br	u	18%	1.3µM*	-17%[11.6 µM]	3%	x
O=C(CSc1nc2[nH]c(=O)cc(O)c2s1)Nc1nncs1	3%	x	18%	9%	-14%	x
Nc1nccnc1C(=O)OCC(=O)NCCc1ccc(S(N)(=O)=O)cc1	u	x	22µM*	-3%[11.6 µM]	-21%	-22%
CCCOCc1ccc(O)c2ncccc12	6%	-12%	-4%	1%	3%	28µM*
COc1cccc(/C=C/C(=O)N2CC(C)OC(C)C2)c1OC (stereo not given)	-22%	21%	13%	7%	5%	x
CCN(C(=O)CSc1n[nH]c(-c2ccc(OC)cc2)n1)c1c(N)n(Cc2ccccc2)c(=O)[nH]c1=O	-15%	x	-4%	3%	-26%	x
CC1=NN(c2nc(-c3ccc(C)cc3)cs2)C(=O)C1N=Nc1cccc(O)c1 (stereo not given)	u	13µM*	u	-33%	u	u

Compound activity: PubChem BioAssay, National Center for Advancing Translational Sciences (NCATS)
